Experimental findings from PubChem BioAssay AID504467 (National Center for Advancing Translational Sciences (NCATS), 2011) are described below.

About 7,700 (2.3%) of roughly 330,000 compounds were called active. Another 26% or so got no clear call; they are omitted. Only a selection was taken, and actives are over-represented in it overall. Values without a mark were called inactive. Calls follow the shape of the dose curve; as a rule, active = well fitted inhibition curve with a large enough effect; inconclusive = small, poorly fitted or top-dose-only effect, or effect the other way; inactive = flat fitted curve, though single readings scatter.
% is scaled to controls: 0 for no effect and ±100 for the full control effect; potency is read from the fitted curve at half-maximal effect.

The nature of this test: qHTS screen for small molecules that inhibit ELG1-dependent DNA repair in human embryonic kidney (HEK293T) cells expressing luciferase-tagged ELG1. Also: nearly all actives have a fitted effect of over 55% in size. The conditions noted are these: HEK293T ELG1-luciferase reporter, luminescence, 16 h, DNA damage induced by 5-fluorouridine; series mostly up to 46.1 µM; activity change, negative = inhibition: at the top concentration. Put shortly: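 5-Fluorouridine DNA damage + compound/DMSO, 2,000 cells/well, 16 h, 37 °C/5% CO2. ONE-Glo, 30 min RT, luminescence. Readout = decrease in reporter signal.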
For orientation: In qHTS, concentration-response curves come from the screen itself.
Consider `O=C(NC(Cc1c[nH]c2ccccc12)C(=O)N/N=C/c1ccc(Br)cc1)c1cccs1` (stereo not given), for which the Potency was 23.1 µM (active). Consider `O=C(COc1ccc(F)cc1Br)NCC1COc2ccccc2O1` (stereo not given), for which the “activity change, negative = inhibition” value was -0.0293%. The same measure, in the same setting: to `CCC(C)(C)n1nnnc1C(c1ccccc1OC)N1CCSCC1` (stereo not given) belongs 0.736%. As to `CN(CCNC(=O)c1cc2c(-c3ccccc3F)nn(C)c2s1)C1CCCCC1`, the “activity change, negative = inhibition” value was -7.81%. The same measure, in the same setting: to `C#CCOCCOCCOCCNc1nc(N2CCN(C(=O)[C@H](CO)n3cc([C@@H](N)C(C)C)nn3)CC2)nc(N2CCN(C(=O)[C@H](CCC(=O)O)n3cc([C@@H](N)[C@H](C)CC)nn3)CC2)n1` belongs 3.33%; to `CC1=C/C(=N\S(=O)(=O)c2ccccc2)C(C(C)C)=CC1=O`, -28.8%.

As to `CC(C)c1ccc(S(=O)(=O)N2CCN(C(C)C(=O)NC3CCCC3)CC2)cc1` (stereo not given), the “activity change, negative = inhibition” value is 0.179%. As to `CCOC(=O)C1CCN(c2ncnc3c2c(-c2ccccc2)cn3-c2ccc(C)cc2)CC1`, the Potency is 14.6 µM (active).

As for `COc1cc(N)c(Cl)cc1C(=O)OCC(=O)c1ccc2c(c1)NC(=O)CO2`, the Potency is 3.66 µM (active).

With `COc1ccccc1C(=O)NCC(=O)OCC(=O)Nc1nnc(-c2ccccc2)o1`, the “activity change, negative = inhibition” value is 18.9%. With `Cc1onc(-c2ccc(Cl)cc2)c1-c1ccnn1S(=O)(=O)c1ccc(Cl)cc1`, the Potency is 14.6 µM (active). Regarding `COc1cccc(CNC(=O)CCC2CCCN(C(=O)c3ccc(F)c(Cl)c3)C2)c1` (stereo not given), the “activity change, negative = inhibition” value was -27.6%. In the case of `Cc1c(O)c(C)c2c(c1O)C(=O)C[C@@H](c1ccccc1)O2`, the “activity change, negative = inhibition” value is 20.9%.

For the compound `COc1ccccc1CC(=O)NCCc1c[nH]c2ccccc12`, the “activity change, negative = inhibition” value is -6%. In the case of `Fc1ccccc1/C=C1\CCCC2=C1Nc1ncnn1C2c1ccccc1F` (stereo not given), the Potency was 18.4 µM (active).

For `NS(=O)(=O)c1ccc(NC(=O)COC(=O)c2ccc(Cl)nc2)cc1`, the “activity change, negative = inhibition” value is -19.1%. On to `CC1(C)CC(=O)C=C(c2ccc(Cl)c(C(F)(F)F)c2)C1`, for which the “activity change, negative = inhibition” value was 12.4%. Same read-out and setting: to `CC1(C)Cc2cccc(OCC(=O)NCc3ccccc3)c2O1` belongs 16.1%; to `N#CC1=C(SCc2ccc(C#N)cc2)N=C(N)C(c2nc(-c3ccccc3)cs2)C12CCCCC2` (stereo not given), -13.3%. The same measure, in the same setting: to `C[C@H](CO)N1C[C@H](C)[C@@H](CN(C)Cc2ccc(-c3ccccc3)cc2)Oc2ccc(NC(=O)Cn3cnnn3)cc2C1=O` belongs -17.5%; to `COc1cc(CN2CCCC(C(=O)c3ccc(SC)cc3)C2)cc(Cl)c1O` (stereo not given), -21%. As for `CCCN1C2CCCC1CC(NC(=O)c1cccc(OC)c1)C2` (stereo not given), the “activity change, negative = inhibition” value was -8.9%.

For the compound `COc1ccc(OCCC(=O)c2ccc(OC)cc2)cc1`, the “activity change, negative = inhibition” value was 4.01%. Take `COc1cccc(C(=O)Nc2nnc(S(=O)(=O)N3CCOCC3)s2)c1`: the “activity change, negative = inhibition” value was 18.7%. With `CN(C)C(=O)CCc1ccc2c3c([nH]c2c1)[C@]1(CCC2CCCC2)[C@@H](C(=O)N2CCOCC2)C[C@H](CC(=O)NCc2ccco2)C(=O)N1CC3`, the “activity change, negative = inhibition” value was 17.9%. For the compound `COc1ccc(NC(=O)Cn2nnc(C(=O)NCCc3ccc(OC)c(OC)c3)c2N)cc1`, the “activity change, negative = inhibition” value was -0.109%. Regarding `NC(=O)c1sc2nc3c(c(-c4ccccc4)c2c1N)CCC3`, the Potency was 4.11 µM (active).

`CCn1cc(C(=O)N/N=C(/C)c2ccc(F)cc2)c(=O)c2cc(F)c(N3CCCC3)cc21`: the “activity change, negative = inhibition” value was -10.6%. In the case of `O=Cc1c(Nc2ccccc2Cl)nc2ccccn2c1=O`, the “activity change, negative = inhibition” value was 16%. With `COc1ccc(S(=O)(=O)N2CCCCCC2)cc1NC(=O)Cc1ccc(OC)c(OC)c1`, the Potency is 18.3 µM (active).
